Among the data in PubChem BioAssay (EPA / NIEHS) are outcome and AC50 values, retold here.

Calls of active or inactive are those of the source. Rule for the calls: active = hit-call score of the fitted dose curve at least 0.9, where 1 is the maximum; inactive = score below 0.9.

A short description of the assay: IUF_NPC4_neurite_length_120hr: Leibniz Research Institute for Environmental Medicine (IUF) 120-hour Neuronal Morphology Assay for Neurite Length (NPC4) (AID 2284302). On the procedure:
IUF_NPC2-5 is a cell-based, multiplexed assay that uses hNPC, a human primary neural progenitor cells, with measurements taken at 72 or 120 hours after chemical dosing in a 96-well plate. Human neural progenitor cells (hNPC) are generated from human fetal brain cortex at gestational week (GW) 16-19. In the neural progenitor cell migration and differentiation assay (NPC2-5), hNPCs grown as spheres are plated on an extracellular matrix and migrate and differentiate out of the sphere core. The processes radial glia migration, neuronal and oligodendrocyte migration as well as neuronal differentiation, neuronal morphology and oligodendrocyte differentiation are studied using automated phase contrast imaging and automated fluorescence imaging in combination with high content image analysis. In parallel, the cell viability is assessed using an alamar blue viability assay and the cytotoxicity using a lactate dehydrogenase dependent membrane integrity assay.IUF_NPC4_neurite_length_120hr is one of 12 assay components measured from the IUF_NPC2-5 assay. The neurite length at 120 hr is the mean length in um of all neurons (see IUF_NPC3_neuronal_differentiation_120hr) that are identified by the skeletonization algorithm in Omnisphero.Data from the IUF_NPC4_neurite_length_120hr component was analyzed at the endpoint IUF_NPC4_neurite_length_120hr in the positive analysis fitting direction relative to DMSO as the negative control and baseline of activity. Using a type of differentiation reporter, gain or loss-of-signal activity can be used to understand developmental effects.
Culture protocol: After the cell expansion period the cells are cultured for up to four weeks in which they are passaged every week as described in 3.6. Between one to three days after passaging spheres at a size of 0.3 mm are picked for the test method. For the assessment of neural progenitor cell migration and differentiation, the spheres are plated on poly-D-lysine/laminin coated 96-well flat bottom plates in differentiation medium (N2) to initiate migration and differentiation. Thereby one 0.3 mm big sphere is plated in the middle of a well. The differentiation medium consists of DMEM and Ham's F12 at a ratio of 3 to 1 supplemented with 1% N2 and 1% penicillin and streptomycin. Within 5 days NPCs radially migrate out of the sphere core and differentiate into radial glia cells (nestin positive), neurons (TUBB3 positive), oligodendrocytes (O4 positive) and astrocytes (GFAP positive). Cultivation during the test method is performed at 37C and 5% CO2 at a ph of 7.2-7.6.Exposure: 0.3 mm big hNPC are plated in the already prepared test conditions. Exposure starts at day 0 of differentiation and is continued over five days of differentiation until the experiment is terminated. Cells are fed with fresh medium at day 3 of differentiation. Therefore, half of the test condition solution (e.g. solvent control or compound dilution) is replaced by freshly prepared test condition solution.Test Method: Migration distance and cytotoxicity is determined after 72 hours based on brightfield images of each well. The assay is terminated by the assessment of cell viability and cytotoxicity as well as cell fixation after 120 h. Immunocytochemistry is performed for Hoechst positive nuclei, TUBB3 positive neurons and O4 positive oligodendrocytes. On the ICC images, migration after 120 hours, neuronal and oligodendrocyte number, neuronal morphology and neuron/oligodendrocyte specific migration is assessed. immunocytochemical staining (ICC) generates an image for each sphere. The plates are scanned using an automated high content imaging device and all nuclei and their positions are determined automatically based on their intensity and size. Images are imported to the Omnisphero software to run the image analysis that measures the following endpoints. The method is set up for 8 test conditions including 7 compound concentrations and one SC. […]
`Cc1c(COC(=O)[C@@H]2[C@H](/C=C(\Cl)C(F)(F)F)C2(C)C)cccc1-c1ccccc1`: the outcome was inactive.
Still for that read-out and setting: for `O=C(Nc1ccccc1-c1ccc(Cl)cc1)c1cccnc1Cl` the value was “inactive”.
`CCSC(=O)N1CCCCCC1`: the AC50 is 0.143 µM (active).
Take `CS(=O)(=O)c1cc(C(F)(F)F)ccc1C(=O)c1cnoc1C1CC1`: the call was inactive.
Still for that read-out and setting: for `COP(=S)(OC)SCn1nnc2ccccc2c1=O` the value was “inactive”.
Same read-out and setting: for `CC1(C)C(C=C(Cl)Cl)C1C(=O)OC(C#N)c1cccc(Oc2ccccc2)c1` (stereo unspecified) the value was “inactive”; for `CCNC(=O)NC(=O)C(C#N)=NOC`, “inactive”; for `COC(=O)N(C(=O)N1CO[C@@]2(C(=O)OC)Cc3cc(Cl)ccc3C2=N1)c1ccc(OC(F)(F)F)cc1`, “inactive”.
With `CNC(=O)Oc1cccc2ccccc12`, the AC50 was 10 µM (active).
Consider `CO/N=C(/C1=NOCCO1)c1ccccc1Oc1ncnc(Oc2ccccc2Cl)c1F`, for which the call was inactive.
As to `CS(=O)(=O)c1ccc(C(=O)C2C(=O)CCCC2=O)c([N+](=O)[O-])c1`, the AC50 was 0.203 µM (active).
On to `C=C(C)CN(CC)c1c([N+](=O)[O-])cc(C(F)(F)F)cc1[N+](=O)[O-]`, for which the call was inactive.
As for `N#CN=C1SCCN1Cc1ccc(Cl)nc1`, the call was inactive.
On the same count and under the same terms, for `CC(C)(C)C(=O)C(Oc1ccc(Cl)cc1)n1cncn1` (stereo unspecified) the value was “inactive”; for `CCOP(=O)(OCC)Oc1nc(Cl)c(Cl)cc1Cl`, “inactive”.
As to `CN/C(=N\[N+](=O)[O-])NCc1cnc(Cl)s1`, the AC50 was 10 µM (active).
